# Assay results reported in PubChem BioAssay.
# System: Neuregulin-1 EGF-like domain
# Assay: binders of neuregulin-1 EGF-like domain, primary screen, biochemical, small-molecule microarray, 635 nm fluorescence (AID 1081);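 further: binding of the protein to compounds printed on small-molecule microarray slides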
# Settings: small-molecule microarray binding, higher = more signal
row,SMILES,composite z-score
1,COCCOC(=O)N1C(=O)[C@@]2(c3cc(C#Cc4ccc(OC)cc4)ccc31)[C@H](C(=O)N1CCN(c3ncccn3)CC1)[C@H]1C(=O)O[C@H](c3ccccc3)[C@H](c3ccccc3)N1[C@@H]2c1ccc(O)cc1,0.542
2,COC(=O)C(CC#Cc1ccc2c(c1)[C@]1(C(=O)N2)[C@H](C(=O)NC[C@H](O)c2ccccc2)[C@H]2C(=O)O[C@H](c3ccccc3)[C@H](c3ccccc3)N2[C@@H]1c1ccc(OCCO)cc1)C(=O)OC,1.3
3,O=C1C2C=CC(C(O)c3ccc(-c4ccccc4)s3)N(n3cnnc3)C2C(=O)N1Cc1ccccc1 (stereo not given),1.04
4,O=c1cccc(C=Cc2ccccc2)o1,-0.0882
5,C=C(C(=O)CC[C@H](OC(C)=O)c1ccc(OCCO)cc1)C(C)C,-0.108
6,CCCC[C@H]1OB(O)C[C@H]2C1=C(C)C[C@H]1C(=O)N(Cc3ccccc3)C(=O)[C@H]12,0.795
7,CCCCC(CC)C(O)C1C=CC2C(=O)N(c3ccccc3)C(=O)C2N1Nc1ccccc1 (stereo not given),1.06
8,O=C(OCCF)C1=CCC(c2cccc(Cl)c2)O1 (stereo not given),1.03
9,COCC1=C2[C@@H](CCc3ccccc3)OB(O)C[C@@H]2[C@@H]2C(=O)N(Cc3ccccc3)C(=O)[C@@H]2C1,-0.0593
10,CC(C)C[C@@H]1NC(=O)[C@H]2C[C@@H](C(=O)NCCCCCNC(=O)CS)[C@@H](c3cccc(OCCO)c3)N2C1=O,1.31
11,COc1ccc(CCN2C(=O)[C@@]3(Cc4ccccc42)c2ccccc2C(=O)N(Cc2ccccc2Cl)[C@H]3c2ccc(CO)cc2)cc1,0.834
12,CCCCCN1CC=CC23O[C@@H]4C=CCOC(=O)[C@@H]4[C@H]2C(=O)N(CCCO)[C@@H]3C1=O (stereo not given in full),1.27
13,O=C1OCCC=C[C@H]2OC34C=CCN(Cc5ccccc5)C(=O)[C@H]3N(CCCCCCO)C(=O)[C@@H]4C12 (stereo not given in full),0.92
14,CN(C)CCCCNC(=O)[C@H]1C[C@H]2C(=O)N[C@@H](Cc3ccccc3)C(=O)N2[C@H]1c1ccc(O)cc1,1.22
15,COCCOC(=O)N1C(=O)[C@@]2(c3cc(C#CCC(C(=O)OC)C(=O)OC)ccc31)[C@H](c1ccccc1OCCO)N1[C@H](c3ccccc3)[C@H](c3ccccc3)OC(=O)[C@H]1[C@@H]2C(=O)N1CCc2cc(OC)c(OC)cc2C1,1.27
16,COC(=O)[C@@]1(Cc2ccccc2)[C@H]2c3cc(C(=O)N(C)C)n(Cc4c(-c5ccccc5)noc4C)c3C[C@H]2CN1C(=O)c1ccccc1,1.24
17,O=C1C[C@@](C(=O)NC2CC2)(c2ccc([N+](=O)[O-])cc2)[C@@H](c2ccc(CO)cc2)N1CC12CC3CC(CC(C3)C1)C2,0.745
18,COCCOC(=O)N1C(=O)[C@@]2(c3cc(C#CC4=CCCCC4)ccc31)[C@H](C(=O)NC[C@H](O)c1ccccc1)[C@H]1C(=O)O[C@H](c3ccccc3)[C@H](c3ccccc3)N1[C@@H]2c1ccc(O)cc1,1.19

row,SMILES,composite z-score
1,CC(C)NC(=O)[C@@]1(Cc2ccccc2I)c2ccccc2C(=O)N(Cc2ccccc2)[C@H]1c1ccc(CO)cc1,0.986
2,O=C1N(CCS(=O)(=O)c2ccccc2)c2ccccc2C[C@@]12COC(c1ccc(OCCCO)cc1)=N2,1.33
3,CC(C)(C)N1CC=CC23O[C@@H]4C=CCOC(=O)[C@@H]4[C@H]2C(=O)N(CCCCCO)[C@@H]3C1=O (stereo not given in full),1.33
4,COCCOC(=O)N1C(=O)[C@@]2(c3cc(C#CCNC(N)=O)ccc31)[C@H](C(=O)N1CCN(c3ncccn3)CC1)[C@H]1C(=O)O[C@H](c3ccccc3)[C@H](c3ccccc3)N1[C@@H]2c1ccccc1OCCO,1.09
5,COCCOC(=O)N1C(=O)[C@@]2(c3ccccc31)[C@H](c1ccc(O)cc1)N1[C@H](c3ccccc3)[C@H](c3ccccc3)OC(=O)[C@H]1[C@@H]2C(=O)N1CCc2cc(OC)c(OC)cc2C1,0.938
6,CCCN1C(=O)[C@]2(COC(c3ccc(OCCCO)cc3)=N2)Cc2ccccc21,1.18
7,NC(=O)NCC#Cc1ccc2c(c1)[C@]1(C(=O)N2)[C@H](C(=O)NC[C@H](O)c2ccccc2)[C@H]2C(=O)O[C@H](c3ccccc3)[C@H](c3ccccc3)N2[C@@H]1c1ccc(O)cc1,0.983
8,CC(C)N1C(=O)c2ccccc2[C@@H](C(=O)NCCCN(C)C)[C@@H]1c1ccc(CO)cc1,1.11
9,CC(C)=CCCC(C)=CC(O)C1C=CC2C(=O)N(c3ccccc3)C(=O)C2N1Nc1ccccc1 (stereo not given),1.06
10,CN(C)CCCCCCNC(=O)[C@H]1C[C@H]2C(=O)N[C@@H](CCCCN)C(=O)N2[C@H]1c1ccc(O)cc1,1.5
11,O=C1O[C@H](c2ccccc2)[C@H](c2ccccc2)N2[C@H]1[C@@H](C(=O)N1CCN(c3ncccn3)CC1)[C@]1(C(=O)Nc3ccccc31)[C@H]2c1ccc(OCCO)cc1,1.31
12,COc1cc2c(cc1O)C(C)N(Cc1cccc(OC(F)(F)F)c1)CC2 (stereo not given),1.47
13,[N-]=[N+]=NCc1ccccc1C[C@@]1(C(=O)N2CCOCC2)N=C(c2ccc(OCCCO)cc2)O[C@@H]1c1ccccc1CN=[N+]=[N-],1.37
14,N[C@@H](Cc1ccccc1)Cn1cc(-c2ccccc2)nn1,0.198
15,CC(=CC1CCCCC1)[C@@H](NC(=O)c1ccc(C(F)(F)F)cc1)c1ccc(-c2ccccc2)cc1,-0.54
16,CCOC(=O)C[C@H]1[C@H](OC(=O)c2ccccc2-c2ccccc2)[C@@H](NC(=O)c2ccc3ccccc3c2)c2cc(OCCCO)ccc2N1C(=O)c1ccc2ccccc2n1,0.545
17,CC(c1ccccc1)C(O)C1C=CC2C(=O)NC(=O)C2N1Nc1ccccn1 (stereo not given),1.33
